Screening results from PubChem BioAssay.
FBPA Giardia inh – qHTS Assay for Inhibitors of Fructose-1,6-bisphosphate Aldolase from Giardia Lamblia. purified Giardia FBPA. A8B2U2. 290,000 compounds, 0.71% hits. Potency, µM (titrated, usually from 59.6 µM), without a hit: at the top dose activity, negative = inhibition, hits mostly inhibitors; note: potency is the fitted concentration of half-maximal effect; % is set by controls: 0 for no effect and ±100 for the full control effect; nearly all actives have a fitted effect of over 55% in size
Target sequence (A8B2U2 whole entry, looked up): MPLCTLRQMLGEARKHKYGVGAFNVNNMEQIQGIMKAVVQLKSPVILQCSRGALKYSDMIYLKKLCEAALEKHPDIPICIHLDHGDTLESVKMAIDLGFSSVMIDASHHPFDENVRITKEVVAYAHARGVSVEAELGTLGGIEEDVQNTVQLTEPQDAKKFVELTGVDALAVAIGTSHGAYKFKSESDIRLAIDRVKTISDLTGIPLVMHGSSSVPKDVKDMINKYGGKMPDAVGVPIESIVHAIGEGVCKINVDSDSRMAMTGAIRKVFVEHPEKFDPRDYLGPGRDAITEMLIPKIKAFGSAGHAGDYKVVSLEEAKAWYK
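Giardia FBPA (40 nM reagent) was preincubated 10 min at RT with compound (up to 57.5 uM final), then substrate plus GAPDH/TPI/NAD/arsenate coupling system with diaphorase/resazurin was added; resorufin fluorescence (525/598 nm) was read after 20 min.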
LmPK inh – qHTS Assay for Inhibitors of Leishmania Mexicana Pyruvate Kinase (LmPK). purified LmPK, Kinase-Glo ATP luminescence, 1 h. Potency, µM (highest dose often 57.5 µM), inactives show at the top dose activity change, negative = inhibition, actives largely listed as inhibitors. 290,000 compounds, 0.37% hits; note: potency is the fitted concentration of half-maximal effect; % is set by controls: 0 for no effect and ±100 for the full control effect
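Pyruvate kinase activity monitored as ATP production (luciferase luminescence). Conditions: 0.1 nM enzyme, 0.5 mM PEP, 0.1 mM ADP, 1 h, RT; normalized against uninhibited and no-enzyme wells.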
Cycloheximide cs – Cycloheximide Counterscreen for Small Molecule Inhibitors of Shiga Toxin; 300,000 compounds, 12% hits; cell reporter, cycloheximide protein synthesis inhibition counterscreen; max response, %; in the data active = max response mostly above about 13%, no sharp cut-off; inactive = mostly below about 14%; note: read at 38.3 µM for the half of the compounds with a filed dose; 0% is about no effect
Shiga inhibitor – A qHTS for Small Molecule Inhibitors of Shiga Toxin | Vero cells, Shiga toxin protein synthesis inhibition reporter | 290,000 compounds, 9.2% hits | AID 2315, 2010 | inhibition, % at 38.7 µM; in the data active = inhibition mostly above about 28%, no sharp cut-off; inactive = mostly below about 43%; note: 0% is about no effect
RE007 growth inh – qHTS Assay for Inhibitors of the HIV-1 protein Vpr; S. pombe RE007 Vpr strain, BacTiter-Glo ATP luminescence, 24 h; 360,000 compounds, 0.21% hits; Potency, µM (titrated, usually from 92.2 µM), without a hit: at the highest dose activity change, negative = less growth, most hits filed as inhibitors; AID 651644, 2012; active = well fitted falling curve with a large enough effect; inconclusive = small, poorly fitted or top-dose-only effect; inactive = no such curve, though single readings can be large or run the other way; note: potency is the fitted concentration of half-maximal effect; % is set by controls: 0 for no effect and ±100 for the full control effect; nearly all actives have a fitted effect of over 50% in size
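Fission yeast RE007 carrying one integrated HIV-1 vpr copy, seeded at OD 0.01 in PMG+AL medium with 23 nL pinned compound. Grown 24 h at 30 degrees; viability read by BacTiter-Glo luminescence after 5 min.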
TbPYK inhibitor – qHTS of Trypanosoma Brucei Inhibitors | pyruvate kinase (Trypanosoma brucei), Q57TT1 | TbPYK enzyme, Kinase-Glo Plus ATP luminescence, 45 min | Potency, µM (highest dose often 76.8 µM), for the others: at the top dose activity, negative = inhibition, usual class: inhibitors | 410,000 compounds, 0.12% hits | AID 624173, 2012; note: potency is the fitted concentration of half-maximal effect; % is set by controls: 0 for no effect and ±100 for the full control effect; nearly all actives have a fitted effect of over 50% in size
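Assay buffer: 50 mM TEA pH 7.2, 100 mM KCl, 10 mM MgCl2, 0.05% BSA, 0.01% Tween-20. Pyruvate kinase from T. brucei plus substrate met compound, then ADP (130 uM final). Luminescence was read post 45 min RT.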
Numbers without * were called inactive; [ ] = remark or other dose. The full list was thinned out, with hits kept by preference. Unless noted, calls come from the whole dose curve; as a rule, active = well fitted curve in the direction sought with a large enough effect; inconclusive = small, poorly fitted or top-dose-only effect, or another doubt; inactive = no such curve, though single readings can be large; an effect the other way counts as inactive or inconclusive.

Cc1nn(CC(=O)NCCc2cccs2)c(=O)c2nn(-c3ccccc3)c(C)c12 was read as FBPA Giardia inh 3%, LmPK inh 0%, Cycloheximide cs 22*, Shiga inhibitor 19*, RE007 growth inh 6% and TbPYK inhibitor 3%.
For CC(C)CN(CCCNC(=O)c1cc(-c2ccc(Br)s2)nc2ccccc12)CC(C)C the results were TbPYK inhibitor -2%.
O=C(Nc1ccc(Oc2cccnc2)cc1)C1CCCCN1Cc1ccc(CO)o1 (configuration not stated) was read as FBPA Giardia inh -12%, LmPK inh -3%, Cycloheximide cs -3, Shiga inhibitor -3, RE007 growth inh -9% and TbPYK inhibitor -8%.
O=C(Nc1nnc(S(=O)(=O)N2CCCC2)s1)c1ccc(F)cc1 was read as TbPYK inhibitor 0%.
For COc1ccc(CNC(=O)c2ccc(NC(=O)N3CCSc4ncccc43)cc2)c(OC)c1 the results were TbPYK inhibitor -1%[15.4 µM].
O=C(Nc1ccccc1)c1ccc(-c2ccc(F)cc2)s1 was read as FBPA Giardia inh 1%, LmPK inh -4%, Cycloheximide cs 36*, Shiga inhibitor 88*, RE007 growth inh 1% and TbPYK inhibitor 2%.
Screening CCOc1cc(C2CC(=O)Nc3c2c(=O)nc(SCc2cccc(Cl)c2)n3C)ccc1O (configuration not stated) returned TbPYK inhibitor -10%.
`CCOC(=O)C1=CCN(S(C)(=O)=O)C1c1ccc(C)cc1` (configuration not stated) gave RE007 growth inh 10% and TbPYK inhibitor -1%.
Screening O=C(CCc1ccccc1)Nc1nc2ccc(S(=O)(=O)N3CCOCC3)cc2s1 returned FBPA Giardia inh 6%, LmPK inh -1%, Cycloheximide cs 5, Shiga inhibitor -6, RE007 growth inh 6% and TbPYK inhibitor -13%.
Screening C/C(=N\OC(=O)c1ccc(Cl)c(Cl)c1)c1sc(C)nc1C returned FBPA Giardia inh 0%, LmPK inh -1%, Cycloheximide cs -3, Shiga inhibitor -7, RE007 growth inh 0% and TbPYK inhibitor -4%.
`CCc1ccc(NC(=O)CSCCO)cc1` gave FBPA Giardia inh 2%, LmPK inh -2%, Cycloheximide cs 14, Shiga inhibitor 37*, RE007 growth inh 11% and TbPYK inhibitor -10%.
`O=C(Nc1nnc(-c2ccccc2)s1)c1ccccc1F` gave FBPA Giardia inh -29%, LmPK inh -5%, Cycloheximide cs 74*, Shiga inhibitor 59*, RE007 growth inh 2% and TbPYK inhibitor 4%.
Screening COc1ccc(-n2nc(C(=O)NCC(=O)N3CCN(c4ccccn4)CC3)c3ccccc3c2=O)cc1OC returned FBPA Giardia inh 5%, LmPK inh 2%, Cycloheximide cs 15*, Shiga inhibitor 26, RE007 growth inh -10% and TbPYK inhibitor -3%.
`Cc1nn(-c2ccccc2)cc1/C=N/NC(N)=S` gave FBPA Giardia inh -17%, LmPK inh -12%, Cycloheximide cs 13, Shiga inhibitor 40*, RE007 growth inh 2% and TbPYK inhibitor 0%.
For COC(=O)c1ccc2c(=O)n(CCCCCC(=O)N3CCN(c4cccc(C)c4C)CC3)c(=O)[nH]c2c1 the results were TbPYK inhibitor 0%.
Screening Cc1ccccc1-n1c(C)cc(/C=C2/C(=N)N3C(c4ccccc4)=CSC3=NC2=O)c1C returned FBPA Giardia inh -2%, LmPK inh 0%, Cycloheximide cs 8, Shiga inhibitor 17, RE007 growth inh -6% and TbPYK inhibitor 2%.
Screening Cc1cc(-c2n[nH]c(=S)n2-c2ccccc2C)cs1 returned FBPA Giardia inh -1%, LmPK inh 10µM*, Cycloheximide cs 12, Shiga inhibitor 26, RE007 growth inh 0% and TbPYK inhibitor inconclusive.
O=C(NCCCN1CCC(Cc2ccccc2)CC1)C1CCN(S(=O)(=O)N2CCC3(CC2)OCCO3)CC1 was read as FBPA Giardia inh 0%, LmPK inh 3%, Cycloheximide cs 35*, Shiga inhibitor 128, RE007 growth inh 13% and TbPYK inhibitor 1%.
CN(/N=C/c1ccc(O)cc1O)c1nc(-c2ccccc2)cc(-c2ccccc2)n1 was read as FBPA Giardia inh 4%, LmPK inh 0%, Cycloheximide cs -2, Shiga inhibitor -7, RE007 growth inh 2% and TbPYK inhibitor -21%.
Screening Cc1nn(-c2ccccc2Cl)c(Cl)c1/C=N/Nc1cccc(C(=O)O)c1 returned FBPA Giardia inh 8%, LmPK inh 0%, Cycloheximide cs 64*, Shiga inhibitor 70*, RE007 growth inh 5% and TbPYK inhibitor 36%.
Screening C/C(CC(=O)Nc1ccccn1)=N\NC(=O)c1ccncc1 returned FBPA Giardia inh -2%, LmPK inh 2%, Cycloheximide cs -5 and Shiga inhibitor -3.
Screening CCOC(=O)c1csc(NC(=O)c2ccc(S(=O)(=O)N(C)C)cc2)n1 returned FBPA Giardia inh 2%, LmPK inh 0%, Cycloheximide cs -6, Shiga inhibitor 8, RE007 growth inh -6% and TbPYK inhibitor -10%.
For COc1cccc(C2C([N+](=O)[O-])=C(N)Oc3cc(C)oc(=O)c32)c1 (configuration not stated) the results were FBPA Giardia inh -9%, LmPK inh 1%, Cycloheximide cs -3, Shiga inhibitor -10, RE007 growth inh -9% and TbPYK inhibitor -5%.
`O=c1c(-c2cccs2)nc2cnc(Oc3cccc(Cl)c3)nc2n1C1CC1` gave FBPA Giardia inh -9% and TbPYK inhibitor 2%.
`O=C(c1ccccc1)c1cnc(-c2ccc(Cl)cc2)s1` gave FBPA Giardia inh 2%, LmPK inh inconclusive, Cycloheximide cs 39*, Shiga inhibitor 116* and RE007 growth inh -6%[3.69 µM].
COc1ccccc1NC(=O)CSc1nnnn1C1CCCC1 was read as FBPA Giardia inh 3%, LmPK inh 5%, Cycloheximide cs -2, Shiga inhibitor -6, RE007 growth inh -12% and TbPYK inhibitor 5%.
For COc1ccc(-c2oc3ncn4nc(-c5ccccc5Br)nc4c3c2-c2ccc(OC)cc2)cc1 the results were TbPYK inhibitor -5%.
`O=C(Nc1ccc(Cl)cn1)c1cccc(S(=O)(=O)N2CCCCCC2)c1` gave RE007 growth inh 7% and TbPYK inhibitor 8%.
CC(=O)Nc1ccccc1C(=O)C(=O)Nc1ccc(C)c(F)c1 was read as FBPA Giardia inh -4%, LmPK inh 9%, Cycloheximide cs 59*, Shiga inhibitor 103*, RE007 growth inh inconclusive and TbPYK inhibitor -5%.
CC(C)CC(=O)Nc1ccc(N2CCOCC2)cc1 was read as FBPA Giardia inh 1%, LmPK inh -1%, Cycloheximide cs 16, Shiga inhibitor 89*, RE007 growth inh -3% and TbPYK inhibitor 3%.
CC(=O)Nc1ccc(Nc2nc(-c3cc4ccccc4oc3=O)cs2)cc1 was read as FBPA Giardia inh -7%, LmPK inh 6%, Cycloheximide cs 47*, Shiga inhibitor 69*, RE007 growth inh -4% and TbPYK inhibitor -6%.
Screening O/N=C/c1cc(Br)ccc1OCc1ccc(F)cc1 returned RE007 growth inh 35µM* and TbPYK inhibitor 2%.
